Measurements: the supplement of paper PMC4840960
Where a name gives a salt, the structure may show the parent alone. ± gives the standard deviation of the averaged measurements.

Test system: E18 rat cortical neuron-glia co-culture
Experiment: fiber score / MBP score (myelination specific beyond OL differentiation) (ratio); higher = more myelination-specific MBP alignment
Conditions: 5 µM; treatment time: 8 days (DIV5-DIV13)
In short: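 The measure is the ratio of fiber score to MBP score, where fiber score is continuous MBP fiber length per Olig2+ nucleus and MBP score is thresholded MBP area × intensity per Olig2+ nucleus. Primary E18 rat cortical co-cultures received library compounds at 1 or 5 µM in myelination medium from DIV5 to DIV13, then were fixed in 4 % paraformaldehyde and stained for MBP, Olig2 and DAPI before analysis of four 10X fields per well in duplicate wells.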

Structure (SMILES) | fiber score / MBP score
O=[N+]([O-])c1cccc2cn[nH]c12 [7-Nitroindazole] | 0.753
CC1(C)O[C@@H]2[C@@H](CO[C@@]3(COS(N)(=O)=O)OC(C)(C)O[C@@H]23)O1 [Topiramate] | 0.896
COc1cc2nc(N(C)CCCNC(=O)C3CCCO3)nc(N)c2cc1OC (centres undefined) [Alfuzosin] | 0.636
CC[N+](C)(C)c1cccc(O)c1 [Edrophonium] | 0.982
CC(C)n1c(/C=C/C(O)CC(O)CC(=O)O)c(-c2ccc(F)cc2)c2ccccc21 (centres undefined) [Fluvastatin] | 0.319
Nc1nc(=O)[nH]cc1F [Flucytosine] | 0.855
COCCOC(=O)C1=C(C)NC(C)=C(C(=O)OC(C)C)C1c1cccc([N+](=O)[O-])c1 (centres undefined) [Nimodipine] | 0.338
NS(=O)(=O)c1cc2c(cc1Cl)NCNS2(=O)=O [Hydrochlorothiazide] | 0.819
C=C1/C(=C\C=C2/CCC[C@]3(C)[C@@H]([C@H](C)CCCC(C)(C)O)CC[C@@H]23)C[C@@H](O)C[C@@H]1O [Calcitriol] | 0.531
OCc1cccnc1 [Nicotinyl Alcohol] | 0.687
COc1c(N2CCNC(C)C2)c(F)cc2c(=O)c(C(=O)O)cn(C3CC3)c12 (centres undefined) [Gatifloxacin] | 0.609
Cc1nccn1CC1CCc2c(c3ccccc3n2C)C1=O (centres undefined) [Ondansetron] | 0.404 ± 0.053
COCC1=C(C(=O)OC(C)OC(=O)OC(C)C)N2C(=O)[C@@H](NC(=O)/C(=N\OC)c3csc(N)n3)[C@H]2SC1 (some centres undefined) [Cefpodoxime proxetil] | 0.866
Clc1cccc(Cl)c1NC1=NCCN1 [Clonidine hydrochloride] | 0.879
C[C@H]1C[C@@H]2[C@H]([C@@H](O)C[C@@]3(C)[C@H]2CC[C@]3(O)C(=O)CO)[C@@]2(C)C=CC(=O)C=C12 [Methylprednisolone] | 1.01
CCOc1ccc2ccccc2c1C(=O)N[C@@H]1C(=O)N2[C@@H]1SC(C)(C)[C@@H]2C(=O)O [Nafcillin] | 0.777
CC(C)(C(=O)c1cccnc1)c1cccnc1 [Metyrapone] | 0.894
CC(=O)OCC(=O)[C@@]1(O)CC[C@H]2[C@@H]3CCC4=CC(=O)C=C[C@]4(C)[C@H]3[C@@H](O)C[C@@]21C [Prednisolone acetate] | 0.704
NC[C@H](O)c1ccc(O)c(O)c1 [Norepinephrine] | 0.756
Clc1ccccc1C(c1ccccc1)(c1ccccc1)n1ccnc1 [Clotrimazole] | 1.15

Structure (SMILES) | fiber score / MBP score
O=C(O)COCCN1CCN(C(c2ccccc2)c2ccc(Cl)cc2)CC1 (centres undefined) [Virlix] | 0.681
C[C@@H](O)[C@H]1C(=O)N2C(C(=O)O)=C(S[C@@H]3CN[C@H](C(=O)N(C)C)C3)[C@H](C)[C@H]12 [Meropenem] | 0.804
CC(C)NCC(O)c1cc(O)cc(O)c1 (centres undefined) [Metaproterenol] | 0.371
O=C(c1ccc(OCCN2CCCCC2)cc1)c1c(-c2ccc(O)cc2)sc2cc(O)ccc12 [Raloxifene] | 0.788
CCCCCCNC(=O)n1cc(F)c(=O)[nH]c1=O [Carmofur] | 0.729
O=C1NC(C(=O)O)CS1 (centres undefined) [2-oxothiazolidine-4-carboxylic acid] | 0.758
C[C@]12CCC(=O)C=C1CC[C@@H]1[C@@H]2CC[C@@]2(C)[C@H]1CC[C@]2(O)C(=O)CO [Cortodoxone] | 0.781
N#Cc1ccc(C(c2ccc(C#N)cc2)n2cncn2)cc1 [letrozole] | 1.09
C[C@]12C[C@H](O)[C@H]3[C@@H](CCC4=CC(=O)CC[C@@]43C)[C@@H]1CC[C@@H]2C(=O)CO [Corticosterone] | 0.702
OC(Cn1cncn1)(Cn1cncn1)c1ccc(F)cc1F [Fluconazole] | 0.784
Cc1ncc([N+](=O)[O-])n1CC(C)O (centres undefined) [Secnidazole] | 0.618
O=c1[nH]c(=O)n([C@H]2C[C@H](O)[C@@H](CO)O2)cc1F [Floxuridine] | 1.71
Oc1ncnc2[nH]ncc12 [Allopurinol] | 0.903
Cn1c(=O)c2nc[nH]c2n(C)c1=O [Theophylline] | 0.671
OC(CCN1CCCCC1)(c1ccccc1)C1CCCCC1 (centres undefined) [Trihexyphenidyl] | 0.486
c1ccc(-c2ccc(C(c3ccccc3)n3ccnc3)cc2)cc1 (centres undefined) [Bifonazole] | 1.22
NS(=O)(=O)Cc1noc2ccccc12 [Zonisamide] | 0.799
CC[C@H](C)C(=O)O[C@H]1C[C@H](O)C=C2C=C[C@H](C)[C@H](CC[C@@H](O)C[C@@H](O)CC(=O)O)[C@H]21 [Pravastatin] | 0.809
Nc1nc2ccc(OC(F)(F)F)cc2s1 [Riluzole] | 0.478
